# GRP78 ERSR act – ER stress response induction in glioma; 420,000 tested, 0.02% active; Potency, µM, hits mostly activators; AID 602332; U87-MG GRP78 promoter luciferase reporter, 16 h; also: series mostly up to about 76 µM; nearly all actives have a fitted effect of over 35% in size
#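 ERSR induction read as luciferase luminescence (Bright-Glo, 10 min at room temperature) in stably transfected human U87-MG glioma cells exposed to compounds for 16 h, using GRP78 as sensor.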
# TCR act – T cell receptor activation | primary human leukocytes, anti-CD3, IL-2 HTRF, 48 h | Potency, µM (series often up to 9.22 µM), usual class: activators | 330,000 tested, under 10 active
#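 HTRF read-out of IL-2 secretion: europium cryptate donor excited at 320nm, d2 acceptor emission at 665nm. Cells were primary human leukocytes incubated 48 hr with compounds and a-CD3 beads, supplying TCR signal only.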
# A-T KAP1 phos – potential ataxia-telangiectasia treatment; 320,000 tested, 0.19% active; Potency, µM (highest dose often 57.5 µM), usual class: activators; F2112 A-T fibroblasts, KAP-1 phosphorylation AlphaLISA; neocarzinostatin DNA damage 30 min before lysis; AID 485349; also: nearly all actives have a fitted effect of over 45% in size
#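 hTERT-immortalized A-T patient fibroblasts (F2112), 500 cells/well in OPTI-MEM, 1% FBS, got compounds for 60 min, then NCS for 30 min at 37C. Lysates were then assayed for phospho-KAP-1 by AlphaLISA (anti-pKAP1 donor, anti-KAP1 acceptor beads), 6 hr at 25C.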
# ClpP mod – qHTS Assay for Activators of ClpP; ATP-dependent Clp protease proteolytic subunit (Bacillus subtilis (strain 168)), P80244; Potency, µM (highest dose often 57.5 µM); AID 651965, 2013; purified B. subtilis ClpP, FRET peptide cleavage, 20 min; 340,000 tested, 1.9% active; active = well fitted falling curve with a large enough effect; inconclusive = small, poorly fitted or top-dose-only effect; inactive = no such curve, though single readings can be large or run the other way; also: the source files actives as falling curves though it sought activators and does not explain the sign; nearly all actives have a fitted effect of over 65% in size
# Target sequence (P80244 whole entry, looked up): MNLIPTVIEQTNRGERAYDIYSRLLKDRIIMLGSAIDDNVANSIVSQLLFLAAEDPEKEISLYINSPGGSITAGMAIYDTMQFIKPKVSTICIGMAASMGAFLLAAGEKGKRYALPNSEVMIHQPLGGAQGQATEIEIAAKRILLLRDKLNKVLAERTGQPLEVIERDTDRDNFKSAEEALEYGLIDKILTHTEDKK
#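 FRET quenching reversal measured ClpP activation: 10 microg/mL B. subtilis ClpP at pH 8 with the FRET-FV decapeptide, read at 430 nm after 320 nm excitation. The 20-min minus 0-min signal was scaled between DMSO/no-enzyme wells and ADEP (5.8 microM final).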
# Mito fusion act – inhibitors of mitochondrial division or activators of mitochondrial fusion. S. cerevisiae fusion-defective mutant growth rescue, CellTiterGlo 48 h. Potency, µM (doses to about 46.1 µM), hits mostly activators. 320,000 tested, 0.23% active. AID 485298; also: nearly all actives have a fitted effect of over 45% in size
#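 Growth-rescue viability read-out: after 48 h at the non-permissive 37C in glycerol/ethanol YPEG, yeast mitochondrial fusion mutants are measured by CellTiterGlo luminescence; compounds (23 nl pinned per well) restoring growth score as division inhibitors or fusion activators.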
# MBNL1 CUG block – blocks human MBNL1 binding to CUG repeat RNA. Q9NR56. TR-FRET MBNL1-His/biotin-(CUG)12 binding, 665/545 ratio. Potency, µM (highest dose often 57.5 µM), hits mostly inhibitors. 280,000 tested, 0.036% active. AID 2675; active = well fitted inhibition curve with a large enough effect in the signal ratio, with a control signal flat, not every such curve was filed as active; inconclusive = small, poorly fitted or top-dose-only effect, or effect the other way, or a change in a side signal; inactive = no such curve, though single readings can be large or run the other way; the % refers to the signal ratio
# Target sequence (Q9NR56 whole entry, looked up): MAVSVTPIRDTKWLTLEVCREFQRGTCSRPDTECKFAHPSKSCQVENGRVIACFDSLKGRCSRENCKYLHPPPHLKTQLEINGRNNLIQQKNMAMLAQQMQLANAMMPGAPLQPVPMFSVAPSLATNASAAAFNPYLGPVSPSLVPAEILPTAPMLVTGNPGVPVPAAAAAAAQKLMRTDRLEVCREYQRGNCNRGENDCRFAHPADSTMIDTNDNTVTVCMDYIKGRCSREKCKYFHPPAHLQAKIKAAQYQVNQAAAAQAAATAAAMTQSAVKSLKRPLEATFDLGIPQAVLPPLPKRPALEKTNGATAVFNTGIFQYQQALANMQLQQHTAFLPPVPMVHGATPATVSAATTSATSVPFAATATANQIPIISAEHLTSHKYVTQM
#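 Compound titration spanned 92 nM–58 uM against the MBNL1-His/biotin-(CUG)12 complex. After 60 min at room temperature with 5 nM streptavidin-XL665 and 0.055 ng/ul terbium anti-His, ratiometric 665/545 nm emission (Ex 340 nm) normalized to controls.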
# Hits are given with their value; n = inactive; u = inconclusive; x = not tested or not shown; ! = not active in a repeat; [ ] = remark or other dose. Rows were chosen to be rich in hits. Some 1.8% of all compounds tested hit in one or more screens of this group. Unless noted, calls follow the shape of the dose curve; as a rule, active = well fitted curve in the direction sought with a large enough effect; inconclusive = small, poorly fitted or top-dose-only effect, or another doubt; inactive = no such curve, though single readings can be large; an effect the other way counts as inactive or inconclusive.
SMILES,GRP78 ERSR act,TCR act,A-T KAP1 phos,ClpP mod,Mito fusion act,MBNL1 CUG block
CCOc1ccccc1-c1nc(-c2ccc(-c3ccccc3)nc2OCC)no1,n,x,x,12.6µM,x,x
Cc1ccc(S(=O)(=O)NCCCCCC(=O)Nc2ccccc2)cc1,n,n,n,28µM,n,n[11.5 µM]
OCCCc1nc2n(n1)C(c1ccccc1Cl)C=C(c1cccs1)N2 (stereo unspecified),n,x,n,22.4µM,n,n
Cc1c(O)ccc2c3c(c(=O)oc12)CCCC3,n,n,n,25µM,n,n
O=C(CCc1ccc(S(=O)(=O)NCc2ccccc2)cc1)NCc1cccnc1,n,n,n,14µM,n,x
Oc1cnc2ccccc2c1CN1CCOCC1,n,n,n,20µM,n,n
Cc1ccc(CNC(=O)C(=O)Nc2c3c(nn2-c2ccc(F)cc2)CSC3)cc1,n,x,x,n,x,x
Cc1ccccc1NC(=O)c1nc(SCc2ccccc2F)ncc1Cl,n,x,x,n,x,x
Cc1cnc(SCc2ccccn2)nc1C1CCCN(C(=O)c2cccc(-c3cccc(F)c3)c2)C1 (stereo unspecified),n,x,x,x,x,x
O=C(c1cccc(N2CCCC2=O)c1)N1CCC(Oc2cccc(CN3CCN(c4ccccn4)CC3)c2)CC1,n,x,x,x,x,x
Cc1ccccc1C1CC(=O)Oc2cc(C)c(Cl)c(C)c21 (stereo unspecified),n,x,x,x,x,x
O=C(COc1ccc(F)cc1)Nc1nnc(-c2ccncc2)s1,n,n,n,25µM,n,n
O=C(c1ccc(-c2ccccc2)cc1)N1CCN(c2ccccc2)CC1,n,n,n,n,n,n
COC(=O)c1ccc(CN2[C@H](C(=O)OC)C[C@@]3(O)[C@H](O)[C@H](O)[C@H](O)C[C@@H]23)cc1,n,n,n,n,u,n
CCN(CC)CCCNC(=O)c1oc2c(c1C)-c1nn(Cc3ccc(Cl)cc3)cc1CC2,n,x,x,16µM,x,x
CN1CCCN(C(=O)[C@@H]2C[C@@H](Sc3nc4ccccc4[nH]3)CN2Cc2ccc(-c3ccccc3)cc2)CC1,n,x,x,x,x,x
C=C(c1ccccc1O)n1ccnc1,n,n,n,12.6µM,n,n
COc1cccc(/C=C/C(=O)OCC(=O)Nc2ccc(Cl)c(S(=O)(=O)N(C)C)c2)c1,n,n,n,x,n,x
Cc1nn(C)c(C)c1NC(=O)c1cc2nc(-c3ccco3)cc(C(F)(F)F)n2n1,n,n,n,x,n,u
Cc1c(C(=O)C(=O)N2CCN(C)CC2)c2ccccc2n1C,n,n,n,12.6µM,n,n
Fc1ccccc1NC(=S)Nc1ccc(Br)cc1,n,n,n,n,n,n
CC(C)CSc1nnc(CNC(=O)c2ccccn2)n1C,n,x,x,x,x,x
Cc1ccccc1CN1Cc2cccc3c2[C@H](C=CC3)CC1=O,n,x,x,n,x,x
CSc1cccc(NC(=O)c2cc(S(=O)(=O)N3CCCCC3)c[nH]2)c1,n,n,n,n,n,n
O=[N+]([O-])c1nn(-c2ccc3c(c2)OCCO3)n(O)c1=NC1CCCCC1,n,n,n,n,13µM,u
SMILES,GRP78 ERSR act,TCR act,A-T KAP1 phos,ClpP mod,Mito fusion act,MBNL1 CUG block
COc1ccc(CNC(=O)c2c(O)c3cc(OC)c(OC)cc3[nH]c2=O)cc1OC,n,x,n,7.9µM,n,n
COc1ccccc1C1CN(Cc2cn(C)nc2C)Cc2ccccc2O1 (stereo unspecified),n,x,x,x,x,x
Cc1ccc(C)c(N(C)S(=O)(=O)c2ccc3[nH]cc(C(=O)NCCN4CCOCC4)c(=O)c3c2)c1,n,n,n,18µM,n,n[11.5 µM]
CCCCn1c(=NC(=O)c2ccc3c(c2)OCO3)c(C#N)cc2c(=O)n3cccc(C)c3nc21,n,n,n,32µM,n,n
CCN(CC)c1ncnc2c1ncn2[C@@H]1O[C@@H](COP(=O)(O)OP(=O)(O)C(Br)(Br)P(=O)(O)O)[C@H](O)[C@H]1O,n,x,x,x,x,x
Cc1ccc(OCCC(=O)OCC(=O)NNC(=O)c2ccccc2)cc1,n,n,n,25µM,n,x
CCn1c(C)cc2c(c1=O)C(c1ccncc1)C(C#N)=C(N)O2 (stereo unspecified),n,n,n,n,n,n
CCCCOc1cccc(C(=O)NNC(=S)NC2CCCCC2)c1,n,n,n,25µM,n,n
CCCC1C(C#N)=C(N)Oc2cc(C)n(C)c(=O)c21 (stereo unspecified),n,x,n,31.6µM,n,u
CSc1ccc(C2NN=C(c3ccccc3)S2)cc1 (stereo unspecified),n,n,x,x,x,x
O=C(Nc1ccc(Br)cn1)c1cnn2c1NC(=C1CC1)C=C2C(F)F,n,x,x,n,x,x
CCOc1ccc(CNC(=O)c2cnc3sc(N4CCOCC4)nn3c2=O)cc1OC,n,x,x,28.2µM,x,x
CC(=O)c1cccc(NC(=O)C(OC(=O)/C=C/c2ccc3c(c2)OCO3)c2ccccc2)c1 (stereo unspecified),n,n,n,28µM,n,n
COc1ccccc1NC(=O)c1ccc(NC(=O)CN2CCCCC2)cc1,n,n,n,x,x,x
COC(=O)c1nn(-c2ccc(OC)cc2)c(=O)cc1O,n,n,n,x,1.6µM,u
CCC[N+](C)(C)c1ccc(/C=C/c2ccncc2)cc1,n,x,x,n,x,x
CCOC(=O)N1CCN(C(=O)CCS(=O)(=O)c2ccc3c(c2)CCN3C(=O)CC)CC1,n,n,n,n,n,n
CCNC(=O)OCC(CC)NC(=O)OCC(C)C (stereo unspecified),n,n,n,n,n,n
CC(C)=CCC/C(C)=C\CC/C(C)=C\CC/C=C(\C)CC/C=C(\C)CCC=C(C)C,n,x,x,x,x,x
Cc1ccnn1CC(=O)N1CCOc2c(cc(-c3ncc(C(F)(F)F)cc3Cl)cc2OCC2CCCO2)C1 (stereo unspecified),n,x,x,x,x,x
COc1ccc(N(C(=O)c2ccccc2)S(=O)(=O)c2cccs2)cc1,31.6µM,n,n,x,n,n
Clc1ccc(-c2nnc3ccccn23)cc1,n,n,n,28µM,n,n
N#CC1(C#N)C(c2ccccc2)OC23CCCCCC2C1(C#N)C(=N)O3 (stereo unspecified),n,n,n,31.6µM,n,n
CS(=O)(=O)c1ccc(/C=C2\C=Cc3ccccc32)cc1,n,x,x,n,x,x
COc1cccc(Cn2cccc(NC(=O)Nc3cccc(C#N)c3)c2=O)c1,n,n,n,28.2µM,n,n
CCCCCCCCCC[n+]1cc(Br)cc(Br)c1,n,x,x,n,x,x
CCN(Cc1cc2cc(OC)ccc2[nH]c1=O)C(=O)Cc1ccc(OC)cc1,n,n,n,28µM,n,n
Nc1nnc(-c2cccc(Cl)c2Cl)c(N)n1,n,n,n,n,21µM!,n
